Laboratory results taken from PubChem BioAssay AID1508600 (Functional Genomics Laboratory (NCATS/FGL), 2020).
About 3,700 (7%) of roughly 53,000 sequences were called active. This is one part of a sample in which actives are shown more often than they occur.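 How the source made its calls: active means gene knockdowns whose robust z-score for IL-1 alpha signal is at least 2 or at most -2, so actives lie on both sides; inactive means the rest.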

Assay: Components of the Cytosolic LPS Sensing Pathway: Gene Identification via Genome-wide siRNA Screen;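 further: robust z of the log signal after scaling to non-targeting control siRNA wells of the plate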
Settings: RAW264.7 macrophages, IL-1a HTRF, actives lie on both sides, screened at 100 nM (by protocol), cells primed 5 h with Pam3CSK4 first
In short: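 Using IL-1a HTRF as read-out, the screen measured release from RAW264.7 cells after 48h siRNA knockdown (100 nM), 5 h Pam3CSK4 priming and 24 h cytosolic LipidA. Values were expressed relative to negative-control wells as robust z-scores.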

z-score, inactive:
GGUACUUAUGUGGAUUGGATT against Rint1 -0.272
GGCCCUGACAGAGGAAAAATT against Impa2 -1.16
GCUGCUGAUAACAUCCGACTT against Golga5 0.554
GGCAGAUAUUUAGAUGAUGTT against Pdyn -0.932
GCAUCACUGGAUUGUGGAUTT against Tm9sf2 0.188
GGUGAUUUGAACUGUGAAATT against Tmem126a -0.963
CCUGAACAUAAAGUUUACUTT against Catsper4 0.209
CCGGUAUUACAACAAGUACTT against Atp5j2 1.01
CCAAAGAUACCAUUUUGCATT against Lypd8 0.599
CCCUUUCGAGGUGGUAAAATT against Slc25a21 0.11
GCUGAUUGAACUGAAUGGATT against Slc22a21 -1.27
GGUGUACCUCUGAAAAAAATT against Zbp1 -1.5
GCAUUCGAAAUGAAGAUAATT against Dnajb1 -1.75
CCUUGUUAGAGCAUUACAATT against Rprd1a 1.34
CCAUUCUACACUUUUCCACTT against Krtap1-5 -0.909
GGCCAGACACAGGUAGACATT against B9d2 -1.85
GCCCUUCAAAAGGAGCAGUTT against Cap1 1.86
GGAAGUUACAGAUGUGGCUTT against Nog -0.879
GGCAUCGAGAUUUAAUUGATT against Usp27x -0.179
GCCCAGCAUGGAUAGAUUATT against Mis18bp1 0.466
GCCUGUGCAAAAAGUAGGGTT against Grasp -0.0182
GCACACAUCAAGAAACUUGTT against Mxi1 0.963
GGACUUCAGAGUGGACAUUTT against Sec16b -0.19
GGUCAGAUACAAUGUAUAUTT against Ap1s3 -0.793
GCUGGCUAGAAUCUUACCCTT against Aph1c 0.554
GGUGAUCCUUAUGCUGUUATT against Ehmt2 0.305
GGAAGGUAAUUGCUUUUAGTT against Gmeb1 0.533
GGAUAAAUUUCAAGAUGUGTT against Naip5 -0.552
GGCUGACAAGAGAUUUAAATT against 4930430F08Rik -0.703
GGAAAAAUGACUGAUCUCUTT against Unc5c -0.0354
GCGGACUACUAUGCUAAAGTT against Tgfb1 1.08
GGAUCUUGACUUUGAUAUGTT against Trpm4 0.0632
GCUGUAAGGAGGAACUUCUTT against Btg1 -1.03
GGAGAAGGUUCACUCUGAUTT against Traf1 -0.666
GGGACAAGAAGAACAAGAGTT against Srp14 -1.33
UGAUAGUCUCCACUAAAUUTT against Gm4884 -0.265
CCUCUUAUUCAGAAUGUCCTT against Bnc2 0.451
GGUUCUUCGGCUUAUGUUGTT against Rgs7bp 0.537
GGAGCUGUUUUUCCACUCCTT against Phlda2 -0.337
GGUGUUGAGAAGAAAAAUATT against Spz1 1.68
GCAAUAGAAAAGUCCGUGGTT against Rbsn -1.12
GGAAAAGGCAAUCGUUUCUTT against Mtg2 0.278
GGUCAAAGAGUUCUGUGAATT against Ppp2r1a -0.79
GGAUGGAGACCUCUCCUUUTT against Guca2a 1.36
GGCAACAAAAAAAUCCCAATT against Cd160 -0.647
GGAGGAGUAUGAAGAGCUGTT against Poc5 -0.0911
GCUAGCAAGUGAGAUGGAGTT against Mbd3l1 1.58
GCAAGGAGUUUAUGUGAGUTT against Olfr170 0.297
GGAGACAUAUGAGACUCUGTT against Fcer1g 0.156
GGGAAAGGGUUUUUUAUUCTT against Slc1a1 -0.177
GGAAACAGGAAACAAUCUATT against Ccdc69 0.609
GGCACUGCACUUUAACAUATT against Serpinb7 -0.402
CGGGAAGCUAUCAUCAAAATT against Rgs13 0.12
GCUGUGGUAAACUGAAACUTT against Glis2 -1.89
GCUGGAUGUGAAAAGAGCGTT against Aktip -0.00618
GGUAUCAACAUCACGAUUCTT against Mrgpra1 0.487
GGCUUCCUCAUCGAUAUAATT against Ccnh 0.21
GGAAGGACAGACAGACAAGTT against Pxt1 0.165
GGAUCAUAGUUACAAGGCUTT against L3mbtl2 0.458
GCUGAAAGUAUUCAUGUAATT against Sec13 -1.6
CCUAGCAUGUUUCUUGCUATT against Rnft2 0.46
CGUUACGUAAAUCUUGUGATT against Sstr2 0.227
CCAUUCUACGAGAAUUGUATT against Dync1i2 -0.326
GCUAACAAGCUAGCAUUUATT against Ltv1 -1.17
GGGUUUUUGAUGAUGAUUCTT against Htatsf1 -0.66
GCGUAAUUCCAGCAGAUGUTT against Mepe 1.74
GGGAAGACAAGAACAACUUTT against Pitrm1 0.756
GGAGCAGACGAUAUGCAGATT against Copb2 0.559
GGAGCUAGCCAACUUCGAUTT against Lsr -0.182
GCAUCUCUCUACCAUUGACTT against Frmd8 0.538
GGAACGUAUACCUAUACCCTT against Huwe1 -0.263
GGAGCAGAUACAGAAGAUCTT against Pfdn2 -1.21
GGAGACUCCAUACCAGUGUTT against Zfp329 1.78
GCCAAUAAUCCACAGGCAATT against Ryk -0.577
GGACAUCAAGAAGGACAAATT against Ppp2r5d 0.874
GGCUGACAGACAAGAUUGUTT against Tfb1m -1.3
GGAAGUCAUUUUUUCCAAGTT against Msantd4 1.12
GCUUAUGAGACUCAUUUAATT against Oser1 0.554
GCAUCAACACCUGUUCUAUTT against Olfr376 1.02
CCUUAUAACUCUUACGUUUTT against Naa50 -0.169
UCCUAGAGUCAUCAUCAUATT against A530064D06Rik -0.44
GGUAAACCUGCCAAUUUUGTT against Ovch2 1.54
GGUCCAUCAGGAAAAUCAATT against Obox6 0.0445
GGUGGAGAAGCUCAUUGCUTT against Zap70 0.444
UAAUGGCUGCUGUCUCCUGTT against Olfr441 0.405
GCGGUCUGUGGUCUUAAAUTT against She -0.449
GGCACUUAAGUUUCAUAAGTT against Qars 0.466
GGUCAGAGUGCCUCUUGAATT against Slc7a5 -0.8

z-score, active:
GCACUGAUGUAAGGUAACCTT against Prdm4 2.48
GGAAGACUUUCUGGACAUATT against Sgk2 2.44
GGAUCCAUGCUGUCAGUGGTT against Sftpa1 2.17
GGGCAAAGGAAAUGGAAUCTT against Eif5 2.33
GCUAUUUUUAUAAGGGCCATT against Sh2b2 2.94
GGGCAAGUUCCAUCUCCUUTT against Cdc42ep2 -2.2
GGUGCUUUGUAAACUGUCUTT against Slc26a11 -2.99
GGCGAAAUCUGCUAGAGUATT against Tppp3 2.3
GGCGGUUCAAAUGUCCUCATT against Fut2 -2.02
GGAAGCUCUUCAACUCUACTT against Vps4b 2.06
GGCGAAUUGAAGGAGACCATT against Tmod3 2.54
GGCCUAGGGAAAGCUAUGGTT against Nat8f3 -2.57
CCUUAUUUGUCCAUAAAAGTT against Pkdrej 2.43
GGUGGAUAUUGAUAUCAAGTT against Fga 3.31
CCAUACAGAUCGCACCCUGTT against Txndc15 -2.15
GGUCGUGUACUCGUUCAGUTT against Pcdh10 2.04
GCACCUAGUUAAUGCUGCCTT against C2cd2 -2.15
GCUUGACCCUACACUACAGTT against Olfr1121 2.47
GCCCAGAGUUACGAGUAUGTT against Aacs 2.23
GGAUGAGGAAAACUUCCAGTT against Mup5 2.61
